Screening data (PubChem BioAssay)
Sampled rows, rich in hits. Any-hit rate of the full collection: about 1.1%.
MOR-DOR ag-1: agonists of OPRM1-OPRD1 heterodimerization, primary screen, cell-based, luminescence. Mu-type opioid receptor (Homo sapiens) + Delta-type opioid receptor (Homo sapiens), …. cells. activation, % at 9.3 µM. actives 0.3% (n = 340,000);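 also: 0% = vehicle-treated cells and 100% = reference agonist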
HTR5A inv ctr: HTR5A inverse agonists in luminescence cell assay, primary screen, counter-screen for OPRM1-OPRD1 heterodimer inverse agonist project, full-deck HTS | HTR5A cell line, inverse agonism | 5-hydroxytryptamine receptor 5A (Homo sapiens), P47898 | actives 0.083% (n = 340,000) | AID 504634, 2011 | inhibition, % at 9.3 µM; in the data active = inhibition mostly above about 23%, no sharp cut-off; inactive = mostly below about 18%;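 also: 0% = cells with DMSO and 100% = no-cell wells with DMSO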
Target sequence (P47898 whole entry, looked up): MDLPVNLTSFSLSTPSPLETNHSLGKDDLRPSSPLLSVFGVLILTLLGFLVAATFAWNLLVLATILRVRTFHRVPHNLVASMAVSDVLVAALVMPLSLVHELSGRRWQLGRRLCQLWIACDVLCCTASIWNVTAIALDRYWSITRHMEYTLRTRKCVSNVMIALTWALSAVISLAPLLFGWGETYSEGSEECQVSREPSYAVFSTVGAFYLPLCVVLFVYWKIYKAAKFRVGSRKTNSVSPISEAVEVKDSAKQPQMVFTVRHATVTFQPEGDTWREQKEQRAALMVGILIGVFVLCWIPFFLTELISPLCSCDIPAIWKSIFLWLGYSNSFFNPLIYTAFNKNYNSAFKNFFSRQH
OPRM1-OPRD1 inv: inverse agonists of MOR-DOR heterodimerization, primary screen, cell-based, luminescence; Mu-type opioid receptor (Homo sapiens) + Delta-type opioid receptor (Homo sapiens), …; cell-based MOR-DOR heterodimer luminescence, inverse agonism; inhibition, % at 9.3 µM; actives 0.21% (n = 340,000); in the data active = inhibition above about 22%, passing the limit was not always enough;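 also: 0% = cells with DMSO and 100% = wells without cells with DMSO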
HTR5A ag: HTR5A agonists in luminescence cell assay, primary screen, counter-screen for OPRM1-OPRD1 heterodimer agonist project, full-deck HTS; AID 504692, 2011; activation, % at 9.3 µM; actives 0.61% (n = 340,000); cell-based; 5-hydroxytryptamine receptor 5A (Homo sapiens), P47898; in the data active = activation mostly above about 9.5%, no sharp cut-off; inactive = mostly below about 7.6%;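 also: 0% = cells with vehicle only and 100% = reference agonist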
MOR-DOR ag-2: OPRM1-OPRD1 heterodimerization promoters, counter-screen for HTR5A agonist project, cell-based, luminescence | shares compounds with HTR5A ag | U2OS counter-screen cells, complementation luminescence, 3 h | actives 13% (n = 800) | AID 504913, 2011 | activation, % at 9.3 µM
HTR5A ag conf: HTR5A agonists, retest of hits, confirmation, cell-based, luminescence | actives 17% (n = 800) | HTR5A agonist cell assay | activation, % at 9.3 µM | shares compounds with HTR5A ag | AID 504915, 2011; in the data active = activation above about 17%;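 also: 0% = cells with vehicle only and 100% = full reference agonist response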
The depositor's hits bear a star; / = no result shown. Rule as the data show it, unless noted: active = activation above about 18%; inactive = the rest.

SMILES	MOR-DOR ag-1	HTR5A inv ctr	OPRM1-OPRD1 inv	HTR5A ag	MOR-DOR ag-2	HTR5A ag conf
O=S(=O)(Nc1ccc(-c2ccc3nncn3n2)cc1)c1ccccc1Cl	0	-6	2	2	/	/
C=CCN=C(NC#N)SCC(=O)NC(C)(C)C	-2	-43	7	17*	20*	-3
C=CCn1c(SCC(=O)Nc2sccc2C(N)=O)nc2sc(C)c(C)c2c1=O	-1	-46	6	18*	0	-3
CSc1nc(N2CCOCC2)cc(N2CCOCC2)n1	-3	0	16	0	/	/
Cc1ccc(O)c(C(=O)/C=C/c2ccc3c(c2)OCCO3)c1	-1	-38	5	16*	3	10
COC(=O)C1=C(C)N(CCc2c[nH]c3ccc(OC)cc23)C(=O)C1	1	-32	-3	17*	3	42*
COc1ccc(OC)c(-c2csc(NC(=O)Cn3[nH]c(=O)c4ccccc4c3=O)n2)c1	2	-80	-11	31*	3	6
CC1CC(C)(C)NC(=S)N1CCC(=O)N1CCN(c2ccccc2)CC1 (stereo not drawn)	-2	7	11	-2	/	/
CC[C@]12c3[nH]c4cc(-c5ccco5)ccc4c3CCN1C(=O)[C@@H](CC(=O)NCC13CC4CC(CC(C4)C1)C3)C[C@@H]2C(=O)N1CCN(C(=O)C2CC2)CC1	-1	-16	5	5	/	/
